Laboratory results from PubChem BioAssay (NCATS).
Inconclusive results are not listed. Unmarked numbers belong to inactive results. The source made the active and inactive calls. Calls come from the whole dose curve.

target: Retinoic acid receptor RXR-alpha (Homo sapiens) (UniProt P19793); test: qHTS assay for small molecule agonists of retinoid X receptor alpha signaling (AID 588544); settings: HEK293T RXRa-UAS-bla, beta-lactamase reporter, 18 h; series mostly up to 76.7 µM; activation: at the top concentration
Sequence (P19793 whole entry, looked up): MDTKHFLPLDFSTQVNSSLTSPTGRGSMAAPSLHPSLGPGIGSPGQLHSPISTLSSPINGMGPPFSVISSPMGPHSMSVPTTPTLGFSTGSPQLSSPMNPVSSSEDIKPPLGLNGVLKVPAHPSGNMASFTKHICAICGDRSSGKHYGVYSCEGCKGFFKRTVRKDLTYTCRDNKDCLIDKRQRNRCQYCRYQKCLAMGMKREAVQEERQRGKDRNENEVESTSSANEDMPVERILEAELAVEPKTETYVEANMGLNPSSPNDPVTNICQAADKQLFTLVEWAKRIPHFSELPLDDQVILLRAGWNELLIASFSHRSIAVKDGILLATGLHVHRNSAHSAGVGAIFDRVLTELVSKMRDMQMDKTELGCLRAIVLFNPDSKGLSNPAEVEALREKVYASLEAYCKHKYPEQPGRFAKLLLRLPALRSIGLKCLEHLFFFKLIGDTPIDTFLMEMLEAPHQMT
From the text: NIH Chemical Genomics Center [NCGC] U.S. Environmental Protection Agency [EPA] National Institutes of Environmental Health Sciences [NIEHS] National Toxicology Program [NTP] NCGC Assay Overview The Retinoid X receptor (RXR), a nuclear hormone receptor is expressed in liver, spleen, placenta, epidermis, central nervous system. These receptors are able to form homo and heterodimers with other nuclear receptors and due to this heterodimerizing ability, RXR functions as master regulators producing diverse physiological effects. Three subtypes of RXR exist; alpha, beta and gamma. Retinoid X receptor alpha (RXR-alpha) has potential roles in metabolic signaling pathways, skin alopecia, dermal cysts, cardiac development, insulin sensitization etc. Therefore screening environmental chemicals on RXR-alpha signaling can be used for the studies focused on such therapeutic applications.
NCGC Assay Protocol Summary Using a beta-lactamase reporter-gene under control of Retinoid X receptor--alpha (RXR-alpha) response element, a cell-based assay [GeneBLAzer (RXR-alpha -UAS-bla assay developed by Invitrogen] was used to measure RXR-alpha ligands signaling. GeneBLAzer RXR-alpha -UAS-bla HEK293T cells were used with assay medium containing 2% charcoal-stripped FBS. The assay was performed in clear bottom black Greiner 1536-well plates. 9-cis-retinoic acid was used in the screen as the positive control. Library compounds were measured for their ability to stimulate the reporter gene activity. Compounds were screened in a titration series in 1536-well format. The fluorescence intensity (405 nm excitation, 460/530 nm emission) was measured using an EnVision plate reader. Data was normalized relative to 9-cis-retinoic acid control (500 nM, 100%), and DMSO only wells (basal, 0%). Concentration-response titration points for each compound were fitted to the Hill equation yielding concentrations of half-maximal stimulation (EC50) and maximal response (efficacy) values. qHTS protocol for RXR-alpha beta-lactamase assay in agonist mode [Step] [Parameter] [Value] [Description] 1. Reagent; 6 uL; 2500 cells/well 2. Incubation; 37 C for 4 hrs 3. Compounds; 23 nL; 0.59 nM to 92 uM 4. Controls (9-cis-retinoic acid); 23 nL, - One column with dose response, start 38 uM, 1:3 dilutions in duplicates - Final concentrations of 500 nM and 50 nM in two columns 5. Incubation; 37 C for 18 hrs 6. Detection reagent; 1 uL of CCF4-dye 7. Incubation; RT for 2 hrs 8. Detection; Fluorescence; Envision plate reader

In the case of `CCNc1nc(N)nc(Cl)n1`, the Potency is reported as “inactive”.

Compared with `CN(C)CCOCCN(C)C`, `CCCCOCCOCCO` is higher in “activation” value: -5.52% for the first, 4.77% for the second.

First: CCCCOCCOCCOC(=O)CCCCC(=O)OCCOCCOCCCC
Second: CCOCCOCCOCCO
The “activation” value of the first is higher: 18% for the first, 11.9% for the second.

Going from `CCCC/C=C/CCCCO` to `CC/C=C/CCCCCCCCCCOC(C)=O`, the “activation” value rises from 13.8% to 18.5%.

Compared with `CC(C)(C)c1n[nH]c(=O)n(N)c1=O`, `Cc1ccc(C(C)(C)C)c(O)c1` is higher in “activation” value: 7.53% for the first, 20.1% for the second.

Going from `CC(=O)OC(C)(C)C1CC=C(C)CC1` (stereo not given) to `CC(=O)/C=C/C1C(C)=CCCC1(C)C` (stereo not given), the “activation” value rises from -14.6% to 2.6%.

First: CCCCCCCC[Si](Cl)(Cl)Cl
Second: CCCCCCCCCc1ccccc1
The “activation” value of the first is higher: 15.4% for the first, 5.89% for the second.

Going from `CCCCCCCCCCCCCCCCCC#N` to `CC(C)CCCCCCCCCCCCCCC(=O)O`, the “activation” value rises from -0.954% to 0.0658%.

Compared with `CCCCC(CC)COC(=O)CS` (stereo not given), `C=C(C)C(=O)OCCCCCCCCCCCC` is higher in “activation” value: 5.23% for the first, 7.05% for the second.

Compared with `Cc1nn(C)c(Oc2ccccc2)c1/C=N/OCc1ccc(C(=O)OC(C)(C)C)cc1`, `CC(C)(C)c1ccc(C(=O)O)cc1` is higher in “activation” value: -15% for the first, -4.2% for the second.

First: O=C=NC1CCC(CC2CCC(N=C=O)CC2)CC1 (stereo not given)
Second: OC1CCCCCCCCCCC1
The “activation” value of the first is higher: -4.24% for the first, -6.14% for the second.

Going from `O=C(O)c1cccc(C(=O)O)c1` to `COC(=O)c1cccc(C(=O)OC)c1`, the “activation” value rises from 5.69% to 7.14%.

Compared with `C/C(=C\C(C)CC(C)CC(C)C)C1CC(=O)OC1=O` (stereo not given), `CC(C)OC(=O)c1ccccc1C(=O)OC(C)C` is higher in “activation” value: -11.4% for the first, 15.3% for the second.

Going from `CC(C)(C)c1ccc(O)c(C(C)(C)C)c1` to `CC(C)(C)c1cccc(C(C)(C)C)c1O`, the “activation” value rises from 19.6% to 22.2%.

Compared with `O=C(O)CN(CCCN(CC(=O)O)CC(=O)O)CC(=O)O`, `CCCCCCC(O)CCCCCCCCCCC(=O)O` (stereo not given) is lower in “activation” value: -6.15% for the first, -6.97% for the second.

Going from `CCC(=O)OCCc1ccccc1` to `Cl[Si](Cl)(Cl)c1ccccc1`, the “activation” value rises from -4.11% to 15.9%.

Going from `Cc1cc(C)c(N)c(Cl)c1` to `COc1cc(Cl)c(OC)cc1N`, the “activation” value rises from 0.0987% to 5.82%.

Compared with `C[Si]1(C)O[Si](C)(C)O[Si](C)(C)O1`, `C[Si](C)(C)N[Si](C)(C)C` is lower in “activation” value: 29.7% for the first, 13.2% for the second.

Compared with `CC(=O)CC(=O)Nc1ccccc1C`, `CCc1cccc(C)c1N(C(=O)CS(=O)(=O)O)[C@@H](C)COC` is higher in “activation” value: -8.78% for the first, 0.822% for the second.

Compared with `CC(C)CCCCOC(=O)c1ccccc1C(=O)OCCCCC(C)C`, `CO[Si](CCCNCCN)(OC)OC` is higher in “activation” value: -14.4% for the first, 3.99% for the second.

`C=Cc1ccc(P(c2ccccc2)c2ccccc2)cc1` was tested, and the “activation” value was -14.6%.
